Bioassay records deposited in PubChem by several laboratories.
Peg3 prom inh – reduces Peg3 promoter-driven luciferase expression in HeLa. HeLa PEG-Prom luciferase reporter, luminescence, overnight. inhibition, % at 20 µM. 1.7% of 360,000 active;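 active = inhibition of at least 50% at 20 µM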
CF NFkB block – cystic fibrosis NF-kB activation inhibition; AID 588850; KKLEB NF-kB-GFP reporter, PAF-induced, GFP fluorescence overnight; 0.86% of 360,000 active; inhibition, % at 5 µM;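 active = at least 50% inhibition at 5 µM, scaled per plate between neutral and stimulator controls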;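 note: PAF is a Pseudomonas aeruginosa culture filtrate used as stimulus; plate controls were PAF-stimulated DMSO wells for no effect and unstimulated DMSO wells for full effect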
Mdm2 MdmX PPI – disrupts the human Mdm2-MdmX interaction. SaOS-2 split-luciferase Mdm2/MdmX complementation, luminescence. O15151+Q00987. AID 485346. 3% of 330,000 active. inhibition, % at 8 µM;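 active = inhibition of at least 50% at 8 µM in the primary screen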
ABHD5-PLIN5 inh – ABHD5-PLIN5 protein interaction inhibition. Q00G26+Q8WTS1. Split G. princeps luciferase complementation, luminescence, 4 h. inhibition, % at 4 µM. 0.78% of 360,000 active. AID 602281;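 active = inhibition above the mean inhibition across every tested compound plus 3 SD, cut at about 22% in these data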;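 note: 0% = DMSO only wells and the 100% control is not disclosed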
HIF-2a block – inhibitors of HIF-2a | AID 624352 | 0.72% of 360,000 active | inhibition, % at 18.8 µM | 786-0 RCC cells HIF-2a reporter, luciferase luminescence, overnight;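 active = inhibition of the luminescence signal of 40% or more relative to plate controls, in a single-dose primary screen at 18.75 µM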
KKLEB cytotox – counter-screen for CF NF-kB inhibitors: cytotoxicity; KKLEB CF airway cells viability, ATPlite luminescence, overnight; hits give low values; cells stimulated with P. aeruginosa culture filtrate; activity change (cytotoxicity), % at 5 µM; 0.36% of 360,000 active; AID 602141;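 active = corrected activity change at or below -50% at 5 µM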
Mdm2-MdmX conf – confirmation of human Mdm2/MdmX interaction inhibitors. 55% of 10,000 active. shares compounds with Mdm2 MdmX PPI. AID 489028. Mdm2-MdmX binding, luminescent assay. inhibition, % at 8 µM; in the data active = inhibition above about 40%
FLuc counter – inhibits full-length luciferase, flagging false Mdm2/MdmX hits; SaOS-2 full-length luciferase counterscreen, luminescence; inhibition, % at 8 µM; shares compounds with Mdm2 MdmX PPI; AID 504607; 77% of 6,200 active;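 active = mean inhibition at 8 µM reaching about 37%, which flags the compound as non-specific, limit read from the data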;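 note: p53-null SaOS-2 cells with luciferase driven by a doxycycline-inducible promoter; compound on cells about two nights before reading with doxycycline added after day one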
* marks the source's active call; other numbers are inactive results; / = no result given. Rows were chosen to be rich in hits. Some 4.6% of all compounds tested hit in one or more screens of this group.

SMILES	Peg3 prom inh	CF NFkB block	Mdm2 MdmX PPI	ABHD5-PLIN5 inh	HIF-2a block	KKLEB cytotox	Mdm2-MdmX conf	FLuc counter
O=C(CCN1C(=O)/C(=C/c2ccc(Cl)cc2)SC1=S)Nc1cccnc1	13.0	17.8	9.2	-2.6	14.4	-11.2	/	/
COc1ccc(CNCC(O)(c2ccccc2)c2ccc(Cl)cc2)cc1 (configuration not stated)	-0.7	-3.0	50.1*	5.0	3.0	-18.3	3.6	/
O=C(CCl)NCCCCCCCCCNC(=O)CCl	0.1	-2.3	63.5*	2.6	17.5	-11.1	42.5*	40.3*
O=C(NCc1ccco1)c1ccc(-c2csnn2)cc1	-33.9	-15.0	-5.7	6.6	-17.8	2.5	/	/
CN1CCN(C2Cc3cc(F)ccc3Sc3ccc(Cl)cc32)CC1 (configuration not stated)	23.2	11.3	44.6	12.9	19.2	-11.5	/	/
O=C1c2cccnc2-c2ncccc21	-1.4	-5.3	11.9	-1.4	8.3	-11.8	/	/
COc1cc(C(=O)Nc2ccc(Oc3ncnc4sc(-c5ccccc5)cc34)cc2)cc(OC)c1OC	14.3	49.2	52.6*	6.1	7.4	-35.2	27.6	/
O=C(CC(Nc1cccc(Cl)c1Cl)C(=O)OCC(=O)c1cccs1)c1ccccc1 (configuration not stated)	15.4	2.9	-14.5	13.6	-18.0	-8.2	/	/
CC(=O)Nc1ccc(SCC(=O)c2cc(C)n(-c3ccccc3F)c2C)cc1	17.8	-24.8	72.3*	0.2	50.4*	11.3	81.8*	73.0*
Nc1nc(-c2ccc(Cl)cc2)nc(-c2ccc(Cl)cc2)n1	16.7	-4.4	57.1*	4.1	0.8	-9.1	40.4*	61.3*
Cn1cc(S(=O)(=O)N2CCc3ccccc32)cc1C(=O)NC(C)(C)C	1.9	-9.7	12.3	-2.9	13.0	0.0	/	/
CCN(C(=O)CN(C1=NC2CS(=O)(=O)CC2S1)c1ccc(OC)cc1)c1cccc(C)c1 (configuration not stated)	-4.5	9.2	/	-16.4	2.3	-5.5	/	/
CCc1nc(NC(C)C)c2oc3ccccc3c2n1	21.6	24.3	14.0	-6.3	2.2	-6.1	/	/
CCCC(=O)N1CCCC1(C)C(=O)NCCc1ccccn1 (configuration not stated)	7.2	2.3	/	0.2	5.9	1.6	/	/
CN(C(=O)c1ccc(S(=O)(=O)c2cccc(Cl)c2)c([N+](=O)[O-])c1)C1CCCCC1	38.9	48.5	72.5*	1.5	34.2	-19.4	60.0*	28.9
CC1=C(C(=O)N(C(C)C)C(C)C)CC(CC(=O)NCc2cccs2)C(=O)N1CCCN1CCCC1=O (configuration not stated)	10.6	1.7	/	2.8	-9.6	0.5	/	/
CC(=O)OC[C@]12CC[C@H]3[C@@](C)(CC[C@H]4C(C)(C)CCC[C@]34C)[C@@H]1C[C@H](C1=CC(=O)O[C@@H]1OC(C)=O)O2	/	/	63.4*	/	/	/	-11.6	/
C=CCC[C@H](Cc1ccc(F)cc1)C(=O)OC[C@H](Cc1c[nH]c2ccccc12)NC(=O)[C@H](CC=C)CC(=O)N(CCO)Cc1ccccc1	44.9	30.4	89.9*	-13.3	-2.3	-13.2	26.2	/
CCOc1ccc(NC(=S)N=Nc2c(O)[nH]c3ccccc23)cc1	-12.1	-8.6	64.2*	-2.5	-16.2	7.7	28.2	/
Cc1ccc(Cc2c(-c3ccc(C#N)cc3)nc3c4ccccc4ccn23)cc1	-92.4	-2.6	/	9.0	-58.3	-14.5	/	/
CCN1CCN(c2nc3sc4c(c3c(=O)n2-c2ccc(OC)cc2)CCCCC4)CC1	11.4	28.8	19.1	0.6	26.3	-20.7	/	/
CCOC(=O)c1c(C)[nH]c(C(=O)COC(=O)c2ccco2)c1C	-81.2	12.5	30.7	-4.8	-2.6	-21.7	/	/
Clc1ccc(CNc2ccc3nnc(-c4ccccc4)n3n2)cc1	23.4	18.7	54.6*	-2.3	6.6	-17.2	21.7	/
COc1ccc(Cl)cc1NC(=O)Nc1cccc([N+](=O)[O-])c1C	0.9	8.4	53.1*	-5.4	-12.7	-4.2	29.1	/
CCN(CC)CC(=O)Nc1ccc(-c2nc3cc(NC(=O)CN(CC)CC)ccc3o2)cc1	47.3	-7.2	54.8*	-0.1	-78.5	7.3	41.0*	73.6*
SMILES	Peg3 prom inh	CF NFkB block	Mdm2 MdmX PPI	ABHD5-PLIN5 inh	HIF-2a block	KKLEB cytotox	Mdm2-MdmX conf	FLuc counter
COc1ccc(-c2coc3cc4oc(=O)cc(-c5ccccc5)c4cc23)cc1F	18.2	6.0	83.6*	-0.1	-0.3	-14.2	57.5*	55.4*
CCCCCCCCCn1ccc(=N)cc1	31.9	47.5	91.2*	6.7	24.5	-47.6	80.5*	23.6
CN(C)CCCN(C(=O)c1ccc(S(=O)(=O)N2CCCC2)cc1)c1nc2ccc(Br)cc2s1	-10.7	-1.8	39.4	16.5	-16.4	-13.5	/	/
CCN(CC)CCN(C(=O)c1cc2ccccc2cc1OC)c1nc2ccc(OC)cc2s1	12.4	14.5	51.3*	14.4	3.1	-9.4	25.2	/
Oc1c(CNc2ccccc2)cc(COCc2ccccc2)c2cccnc12	31.4	-21.1	70.5*	9.8	13.2	-10.2	44.8*	79.0*
O=C1C(C=Nc2ccc(F)cc2)=C(O)c2ccccc21	-5.5	-14.8	-64.7	-1.2	-215.1	-9.1	/	/
COc1cc(C(=O)Nc2nc(C)c(Cc3ccc4c(c3)OCO4)s2)cc(OC)c1OC	24.7	20.8	79.2*	-6.3	-34.5	-11.2	67.4*	75.8*
N#Cc1ccc(Oc2ccc(C#N)c(C#N)c2)cc1C#N	1.7	2.9	/	4.1	4.0	0.7	/	/
CCN(CC)C(=O)C1CCCc2c1[nH]c1ccc(Cl)cc21 (configuration not stated)	-11.4	-8.6	84.2*	-2.6	-80.1	-2.0	71.5*	34.6
O=C(Nc1cccc(S(=O)(=O)N2CCCCC2)c1)c1ccc(N2CCCC2=O)cc1	-7.7	13.3	-5.9	9.7	-0.6	-2.8	/	/
COc1cc(OC)c2c(-c3ccccc3)cc(=O)oc2c1C(CC(=O)N1CCOCC1)c1ccc(N(C)C)cc1 (configuration not stated)	8.0	13.1	-0.2	6.5	13.8	-10.5	/	/
c1ccc(Cn2c(CNc3nc4ccccc4n3CCN3CCCCC3)nc3ccccc32)cc1	3.9	-12.5	56.7*	11.2	15.1	-2.1	14.8	/
